Results from PubChem BioAssay (NCI).
The panel holds about 79,000 compounds, 15% with a hit somewhere; the sample as a whole holds those more often. A number with no mark means an inactive call. Calls of active or inactive are those of the source. Rule as the data show it: active = growth inhibition above about 70%; inactive = the rest.

Legend:
[1] = NCI Yeast Anticancer Drug Screen. Data for the rad50 strain (AID 155);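 also: 0% = growth of vehicle-only cultures of the same strain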; conditions: S. cerevisiae rad50 strain growth inhibition; at 50.0 µM; hits give high values
Method in brief: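 Genetically altered yeast (DNA repair pathway); compound treatment; growth inhibition vs vehicle ctrl.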

[2] = NCI Yeast Anticancer Drug Screen. Data for the mec2-1 strain (AID 157); conditions: S. cerevisiae mec2-1 strain, at 50.0 µM, hits give high values
Method in brief: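 Growth inhibition is read against vehicle-treated controls after compound exposure of the mec2-1 yeast strain, which is defective in DNA damage repair or cell cycle control.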

[3] = NCI Yeast Anticancer Drug Screen. Data for the sgs1 mgt1 strain (AID 161);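 also: 0% = growth of cultures given vehicle only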; conditions: S. cerevisiae sgs1 mgt1 strain, at 50.0 µM, hits give high values
Method in brief: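 This yeast growth screen uses a strain with defined DNA-repair lesions; compound-treated growth is compared with vehicle-treated growth.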

[4] = NCI Yeast Anticancer Drug Screen. Data for the cln2 rad14 strain (AID 165);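 also: 0% = growth equal to vehicle treated cultures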; conditions: S. cerevisiae cln2 rad14 strain, at 50.0 µM, hits give high values
Method in brief: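 Growth inhibition, relative to vehicle-treated controls, is the read-out. The test organism is a yeast strain with defined genetic alterations, cln2 rad14.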

[5] = NCI Yeast Anticancer Drug Screen. Data for the bub3 strain (AID 167); conditions: S. cerevisiae bub3 mutant strain, at 50.0 µM, hits give high values
Method in brief: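 Yeast carrying a defined mutation is treated with each compound, and growth is compared with that of vehicle-exposed cells to give inhibition.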

[6] = NCI Yeast Anticancer Drug Screen. Data for the mlh1 rad18 strain (AID 175); conditions: S. cerevisiae mlh1 rad18 strain growth inhibition; at 50.0 µM; hits give high values
Method in brief: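 Cells of a genetically altered yeast strain, deficient in DNA damage repair, were treated with compound. Their growth was then compared with that of vehicle-treated cultures to give inhibition.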

CCCOC(=O)c1c(Cl)c(Cl)c(Cl)c(Cl)c1C(=O)OCCC
growth inhibition [1]: 12.8%
growth inhibition [2]: -20.8%
growth inhibition [3]: 4.8%
growth inhibition [4]: -3.05%
growth inhibition [5]: -15.2%
growth inhibition [6]: 8.3%

CCC1(C2C=COC=C2)NC(=O)NC1=O (centres undefined)
growth inhibition [1]: -14.1%
growth inhibition [2]: 3.8%
growth inhibition [3]: -8.35%
growth inhibition [4]: 6.45%
growth inhibition [5]: -4.75%
growth inhibition [6]: -2%

COC(=O)c1cc(=O)[nH]c(=O)[nH]1
growth inhibition [1]: -10.6%
growth inhibition [2]: -12.8%
growth inhibition [3]: -15.8%
growth inhibition [4]: 9.45%
growth inhibition [5]: -13.5%
growth inhibition [6]: -15.9%

Clc1nc(Cl)c2ncn(C3CCCCO3)c2n1 (centres undefined)
growth inhibition [1]: 26.4%
growth inhibition [2]: 26.1%
growth inhibition [3]: 5.05%
growth inhibition [4]: 4.6%
growth inhibition [5]: 38.2%
growth inhibition [6]: 14.3%

CN(C)CC(N)C(=O)O (centres undefined)
growth inhibition [1]: -4.35%
growth inhibition [2]: -13.1%
growth inhibition [3]: -12.2%
growth inhibition [4]: -13.6%
growth inhibition [5]: -21.3%
growth inhibition [6]: -18.6%

Cc1ccc(C(C)(CCC(=O)O)c2ccc(C)o2)o1
growth inhibition [1]: 36.2%
growth inhibition [2]: 12.2%
growth inhibition [3]: 7.35%
growth inhibition [4]: 45.2%
growth inhibition [5]: 8.5%
growth inhibition [6]: 25.4%

N=C(N)C(N=Nc1ccccc1)C(=N)N (centres undefined)
growth inhibition [1]: -25.4%
growth inhibition [2]: -7.45%
growth inhibition [3]: -22.1%
growth inhibition [4]: -33.5%
growth inhibition [5]: -25.5%
growth inhibition [6]: -16%

C[Si](Cn1ccc(=O)n(C[Si](C)(c2ccccc2)c2ccccc2)c1=O)(c1ccccc1)c1ccccc1
growth inhibition [1]: -3.7%
growth inhibition [2]: -7.65%
growth inhibition [3]: -12.3%
growth inhibition [4]: -13.9%
growth inhibition [5]: -2.4%
growth inhibition [6]: 15.2%

O=P(Nc1cccc(Cl)c1)(Nc1cccc(Cl)c1)c1ccccc1
growth inhibition [1]: 96.8% (active)
growth inhibition [2]: 74.1% (active)
growth inhibition [3]: 96.9% (active)
growth inhibition [4]: 76.7% (active)
growth inhibition [5]: 85.3% (active)
growth inhibition [6]: 95.8% (active)

Cc1ccc(NCC(O)CN2CCCC2)cc1 (centres undefined)
growth inhibition [1]: 12.3%
growth inhibition [2]: 5.35%
growth inhibition [3]: 12.5%
growth inhibition [4]: -26.4%
growth inhibition [5]: -14.9%
growth inhibition [6]: 12.1%

CC(O)c1ccc2c(c1)Nc1ccccc1S2 (centres undefined)
growth inhibition [1]: -6.95%
growth inhibition [2]: -21.9%
growth inhibition [3]: -16.4%
growth inhibition [4]: -7.05%
growth inhibition [5]: -24.4%
growth inhibition [6]: -11%

CSc1nc2c(c(O)c(C)c(=O)n2C2OCC(OC(C)=O)C(OC(C)=O)C2OC(C)=O)c(=O)n1C (centres undefined)
growth inhibition [1]: 10.6%
growth inhibition [2]: -26.5%
growth inhibition [3]: -15.7%
growth inhibition [4]: 2.9%
growth inhibition [5]: 2.2%
growth inhibition [6]: -1.3%

C/C(CC(=O)Nc1ccc(Cl)cc1)=N\NC(N)=S
growth inhibition [1]: -7.95%
growth inhibition [2]: -4.65%
growth inhibition [3]: 9.6%
growth inhibition [4]: 20.4%
growth inhibition [5]: -3.75%
growth inhibition [6]: -0.6%

CSc1ccc(NC(=O)Nc2cc(C(C)C)ccc2C)cc1
growth inhibition [1]: 0.6%
growth inhibition [2]: 38.4%
growth inhibition [3]: 13.9%
growth inhibition [4]: -18%
growth inhibition [5]: 43.2%
growth inhibition [6]: 28.2%

COC(=O)c1nnn(CCc2c[nH]c3ccccc23)c1C(=O)OC
growth inhibition [1]: -10.8%
growth inhibition [2]: 4%
growth inhibition [3]: -11.3%
growth inhibition [4]: -11.6%
growth inhibition [5]: 19.8%
growth inhibition [6]: -24.7%

CCOC(=O)C1CN(CCCN2CC(C(=O)OCC)C(=O)C2=O)C(=O)C1=O (centres undefined)
growth inhibition [1]: 9.9%
growth inhibition [2]: 7.25%
growth inhibition [3]: 3.5%
growth inhibition [4]: 24.1%
growth inhibition [5]: 9.95%
growth inhibition [6]: -3.95%

CNC(=S)NC
growth inhibition [1]: 11.9%
growth inhibition [2]: 11.1%
growth inhibition [3]: 13.4%
growth inhibition [4]: -51.1%
growth inhibition [5]: 0.2%
growth inhibition [6]: -13.8%

CC(=O)OCC(COC(C)=O)C(C)=O
growth inhibition [1]: -7.35%
growth inhibition [2]: -5.75%
growth inhibition [3]: -8.5%
growth inhibition [4]: 21.6%
growth inhibition [5]: 4.65%
growth inhibition [6]: -22.6%

O=C(Nc1ccccc1)c1cccc(F)c1
growth inhibition [1]: -2.9%
growth inhibition [2]: -20.8%
growth inhibition [3]: -6.25%
growth inhibition [4]: 9.1%
growth inhibition [5]: -19.4%
growth inhibition [6]: 7.6%

COc1ccc(C(=O)CCc2cccc(NC(=O)CCCl)c2)cc1
growth inhibition [1]: -17.6%
growth inhibition [2]: 6.2%
growth inhibition [3]: 6.45%
growth inhibition [4]: -9.1%
growth inhibition [5]: -6.85%
growth inhibition [6]: -11.8%

NC(CC(=O)NC(CC(=O)O)C(=O)O)C(=O)O (centres undefined)
growth inhibition [1]: -5.5%
growth inhibition [2]: -1%
growth inhibition [3]: -8.9%
growth inhibition [4]: -56%
growth inhibition [5]: -20%
growth inhibition [6]: 5.2%

CC1=NC(C(N)=O)C(=O)N1 (centres undefined)
growth inhibition [1]: -35%
growth inhibition [2]: -23.4%
growth inhibition [3]: -15.3%
growth inhibition [4]: -30.4%
growth inhibition [5]: -8.8%
growth inhibition [6]: -0.65%

C=CCCC12CCCC(=O)C1Sc1ccc3ccccc3c12 (centres undefined)
growth inhibition [1]: 9.8%
growth inhibition [2]: -3.85%
growth inhibition [3]: 11.3%
growth inhibition [4]: 10.8%
growth inhibition [5]: 35.3%
growth inhibition [6]: 7.15%

CNc1ccc(O)cc1
growth inhibition [1]: 3.6%
growth inhibition [2]: 6.9%
growth inhibition [3]: 5.75%
growth inhibition [4]: -24.4%
growth inhibition [5]: -0.05%
growth inhibition [6]: 15.4%

COC1(c2ccc(C)cc2)c2cccc3cccc(c23)C1(O)c1ccc(C)cc1 (centres undefined)
growth inhibition [1]: 18.6%
growth inhibition [2]: 15.6%
growth inhibition [3]: 12%
growth inhibition [4]: 21.6%
growth inhibition [5]: -4.15%
growth inhibition [6]: 9.9%

CCCC(CCC)(C(=O)O)C(=O)O
growth inhibition [1]: -10.3%
growth inhibition [2]: -25.1%
growth inhibition [3]: -12.5%
growth inhibition [4]: 27.5%
growth inhibition [5]: -17.9%
growth inhibition [6]: 11.5%

C/C(=C\c1ccccc1)C(O)C(=O)c1nc2ccc([N+](=O)[O-])cc2[nH]c1=O (centres undefined)
growth inhibition [1]: -5.55%
growth inhibition [2]: -33.1%
growth inhibition [3]: -11.4%
growth inhibition [4]: 21.4%
growth inhibition [5]: -26.4%
growth inhibition [6]: 14.5%

CCCCCCCCCCCCCCCC(=O)CCCCCCCCCCCCCCC
growth inhibition [1]: 21.1%
growth inhibition [2]: -15.9%
growth inhibition [3]: 6.35%
growth inhibition [4]: -3.8%
growth inhibition [5]: -0.95%
growth inhibition [6]: 28.9%

CC1=C(Br)C(=O)C(C(C)C)=CC1=O
growth inhibition [1]: -38.2%
growth inhibition [2]: -20.6%
growth inhibition [3]: -6.75%
growth inhibition [4]: -4.9%
growth inhibition [5]: 3.5%
growth inhibition [6]: 0.9%

O=[N+]([O-])/C(C(Cl)=C(Cl)Cl)=C1\NCCS1
growth inhibition [1]: 39.7%
growth inhibition [2]: 25.5%
growth inhibition [3]: 40.2%
growth inhibition [4]: 9.7%
growth inhibition [5]: 34.6%
growth inhibition [6]: 42.3%

CC1(C)CC(=O)C(/C=N/C(N)=S)=C(O)C1
growth inhibition [1]: -20.3%
growth inhibition [2]: -52.1%
growth inhibition [3]: -13.8%
growth inhibition [4]: 6.2%
growth inhibition [5]: -0.85%
growth inhibition [6]: -31.6%

CCCCNC(=O)c1ccccc1C
growth inhibition [1]: 4.8%
growth inhibition [2]: 4.7%
growth inhibition [3]: -6.7%
growth inhibition [4]: -34.9%
growth inhibition [5]: 2.25%
growth inhibition [6]: 1.35%

COC(=O)CCC(=O)c1ccc2c(c1)CCC2
growth inhibition [1]: -3.25%
growth inhibition [2]: -26.2%
growth inhibition [3]: 17.2%
growth inhibition [4]: 3%
growth inhibition [5]: 33.5%
growth inhibition [6]: 7.65%

c1ccc2cc(Nc3ccc(Nc4ccc5ccccc5c4)cc3)ccc2c1
growth inhibition [1]: 0.25%
growth inhibition [2]: 4.4%
growth inhibition [3]: 12.3%
growth inhibition [4]: 14.7%
growth inhibition [5]: 27.2%
growth inhibition [6]: 2.6%

NNC(=O)CC(=O)N(C(=O)/C=C/c1ccccc1)c1ccc(Cl)cc1
growth inhibition [1]: -11.9%
growth inhibition [2]: -16.9%
growth inhibition [3]: 15.1%
growth inhibition [4]: 24%
growth inhibition [5]: -14.5%
growth inhibition [6]: 19.4%

CCOC(=O)C(C)Oc1ccc(Cl)cc1 (centres undefined)
growth inhibition [1]: -7.85%
growth inhibition [2]: -14.9%
growth inhibition [3]: -13.1%
growth inhibition [4]: -44.1%
growth inhibition [5]: -6.3%
growth inhibition [6]: 1.8%

COc1ccc2c(c1)C(=O)C(CO)C(C(=O)O)C2 (centres undefined)
growth inhibition [1]: -13.1%
growth inhibition [2]: -17.1%
growth inhibition [3]: -1.15%
growth inhibition [4]: -24.6%
growth inhibition [5]: -3.5%
growth inhibition [6]: -24.8%

COC(=O)c1nc(=S)[nH]c(C(=O)OC)c1C(=O)c1ccc(OC)cc1
growth inhibition [1]: -31.9%
growth inhibition [2]: -17.6%
growth inhibition [3]: -10.2%
growth inhibition [4]: -7.9%
growth inhibition [5]: -30.4%
growth inhibition [6]: 1.2%

O=C(O)c1cc2ccc(Cl)cc2c2cc(C(F)(F)F)ccc12
growth inhibition [1]: 2.25%
growth inhibition [2]: 27.8%
growth inhibition [3]: 27.2%
growth inhibition [4]: 50.9%
growth inhibition [5]: 27.2%
growth inhibition [6]: 53.7%
